Assay outcomes deposited in PubChem BioAssay by several laboratories.
HSF1 inh = HSF1 inhibition. activity change, negative = inhibition, % at 7.5 µM (by protocol). hit rate 0.77% among 300,000. AID 2098. NIH3T3-HGL HSE-luciferase, MG132-induced, luminescence 8 h; stronger effect = lower value;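 active means more than half of replicate wells show activity change below -50%, luminescence cut by over half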;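 further: luciferase reports HSF-1 transcriptional activity via heat shock element; 0% = median of DMSO wells and -100% = zero luminescence signal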
LMP1 NFkB inh = inhibitors of Epstein-Barr LMP1-induced NF-kappaB reporter. LMP1-induced NF-kappaB luciferase reporter cells, luminescence. inhibition, % at 12.5 µM. hit rate 0.69% among 350,000. AID 504558; in the data active means inhibition above about 41%;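 further: 0% = neutral control wells and 100% = reference inhibitor control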
HSF1 activator = increases HSF-1 driven luciferase reporter signal; hit rate 1.7% among 300,000; activation, % at 9 µM; NIH3T3-HGL HSF-1 luciferase reporter, MG132, 8 h; 100% = twice DMSO control signal;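 active means mean replicate activation of at least 50% with a set share of replicates each reaching 50%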;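 further: 0% = median of the neutral control wells and 100% = twice that signal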
HSP90 inh = inhibitors of HSP90 luciferase refolding in rabbit reticulocyte lysate. AID 1789. luciferase refolding luminescence, 3 h. hit rate 0.91% among 290,000. inhibition, % at 5.6 µM;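 active means inhibition above the screen-wide mean plus 3 SD, computed separately per campaign, cut at about 16% in these data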;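 further: 0% = DMSO wells and 100% = 60 µM geldanamycin wells; inhibitors lower the luminescence because luciferase stays unfolded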
TROY signal inh = inhibitors of TROY-dependent NF-kB signaling; Q293 LMP1-TROYcd NF-kB luciferase reporter, 4 h; inhibition, % at 10 µM; hit rate 0.98% among 360,000; AID 1347056;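 active means compounds whose plate-normalised and pattern-corrected inhibition of the luciferase reporter signal at the single screening dose is 50% or more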
TWEAK-Fn14 inh = blocks TWEAK-Fn14 interaction in a reporter cell assay. TWEAK-stimulated Fn14 reporter cells, luciferase luminescence, 8 h. inhibition, % at 10 µM. hit rate 2% among 360,000; in the data active means inhibition above about 50%
The depositor's hits bear a star; ? = inconclusive; · = no result given. This is a sample that favours compounds with a hit; in the whole collection about 4.7% have one here.

SMILES	HSF1 inh	LMP1 NFkB inh	HSF1 activator	HSP90 inh	TROY signal inh	TWEAK-Fn14 inh
COC(=O)c1ccc(NC(=O)CSc2nnc(-c3ccccc3)n2C)cc1	-67.2*	0.7	-75.3	-2.7	-6.0	-7.0
O=C(Nc1ccc(S(=O)(=O)N2CCc3ccccc32)cc1)c1ccc2c(c1)OCO2	31.7	-23.2	49.3	0.0	1.5	58.0*
Cc1ccc(C2C=CC(C#N)=CN2Cc2ccccc2)cc1 (stereo not given)	·	·	·	·	-5.8	12.2
CC(=O)C(=Cc1ccc(Cl)cc1)C(=O)c1ccccc1	·	·	·	·	19.4	94.6*
Cc1ccccc1-c1nnc(CS(=O)(=O)c2ccccc2)o1	76.1	-10.5	127.1*	13.3	15.2	38.0
Cc1ccc(C2=NN(C(=O)CCl)C(c3cccs3)C2)o1 (stereo not given)	31.0	35.1	58.4*	0.2	-43.7	48.4
CCn1c(=NC(=O)CS(=O)(=O)c2ccc(F)cc2)sc2cccc(OC)c21	2.8	17.1	1.0	·	20.8	11.1
CC1(C)CC(=O)C2=C(C1)NC(Nc1nc3ccccc3o1)=NC21CCCCC1	0.7	-6.5	-21.2	-0.5	2.6	5.8
C[C@@H](NC(=O)[C@@H]1CCCN1C(=O)OC(C)(C)C)c1ccccc1	·	·	·	·	-24.1	-1.9
CC(NC(=O)/C=C/c1cnc2ccccc2n1)C12CC3CC(CC(C3)C1)C2 (stereo not given)	-3.0	-6.5	-8.4	-6.2	75.0*	76.8*
CC(=O)N1CCN(c2ccc(NC(=O)c3ccc(Cl)cc3)cc2)CC1	-5.8	8.4	31.0	-2.2	1.1	-5.7
Cc1ccc(S(=O)(=O)N2CCCC2C(=O)NC2CCCCC2)cc1 (stereo not given)	-4.9	9.4	-12.9	-1.9	3.2	-6.6
O=C(NCCCn1ccnc1)C1CCN(S(=O)(=O)c2ccc(F)cc2)CC1	-1.1	-3.1	-7.6	-0.3	-7.5	86.2*
COc1ccc(/C=C/C(=O)Nc2sc3c(c2C(=O)NCc2cccnc2)CCCC3)cc1	6.3	10.5	48.3	-1.5	5.6	52.6*
CC1(C(=O)NS(=O)(=O)c2ccc(Cl)cc2)CCN1C(=O)CCC1CCCC1 (stereo not given)	·	·	·	·	-2.4	-13.5
COc1ccc(-c2c(-c3ccc(O)cc3O)n[nH]c2C(F)(F)F)cc1	-2.4	-9.7	-3.8	0.3	19.3	39.0
COc1cc(NC(=O)c2ccc([N+](=O)[O-])o2)ccc1NC(=O)c1ccco1	97.2	-33.6	124.9*	2.9	12.8	0.8
Cc1cc(C)c(C)c(S(=O)(=O)N2CCN(c3ncnc4ccccc34)CC2)c1C	·	22.8	·	·	58.2*	92.8*
NS(=O)(=O)c1cccc(NC(=O)CNC(=O)CC23CC4CC(CC(C4)C2)C3)c1	-76.8*	6.1	-82.0	-0.8	52.3*	-1.2
N#C/C(=C(/O)COC(=O)CCC1CCCCC1)c1nc2ccccc2[nH]1	-14.7	-7.3	-26.3	-1.0	-10.3	89.2*
COc1cc(/C=N/Nc2nc3ccccc3o2)cc(OC)c1O	13.6	-3.1	12.4	-1.7	-26.9	-1.7
CCOC(=O)c1nn(C)c2[nH]c(=O)n(C)c(=O)c12	·	-9.1	·	·	-15.8	10.9
CCc1ccc(OCC(=O)NC(=S)Nc2ccc(C(=O)O)cc2)cc1	-10.3	6.6	2.9	2.3	-20.4	-7.5
N#CNC(=Nc1cccc(F)c1)SCc1ccccc1F	11.5	-4.2	16.2	-2.8	59.5*	0.1
Nc1ccc(-c2nc3c(Cl)cc(N)cc3[nH]2)cc1	-1.1	12.9	1.7	-1.6	61.8*	67.1*
SMILES	HSF1 inh	LMP1 NFkB inh	HSF1 activator	HSP90 inh	TROY signal inh	TWEAK-Fn14 inh
O=C1C(=Cc2ccc(F)cc2)CCc2ccccc21	·	·	·	·	26.7	70.1*
COc1cccc(CN2CCC(C)(Oc3cccc(Cl)c3)C2)c1OC (stereo not given)	·	·	·	·	-3.3	2.3
COc1cc(N)c(Cl)cc1C(=O)NC1CCN(Cc2ccccc2)CC1	·	92.4*	·	·	-0.8	-14.9
Cc1nn(-c2nc3ccccc3[nH]2)c(N)c1-c1ccccc1	44.8	-54.6	71.4*	-0.4	-71.9	68.3*
CC1=C(C(=O)N2CCOCC2)CC(CC(=O)NC2CCCCC2)C(=O)N1CCCN1CCCC1=O (stereo not given)	·	4.3	·	·	-0.3	6.7
Nc1nn(-c2cccc(F)n2)cc1-c1ccc(Cl)cc1	31.6	-59.5	84.7*	3.3	9.3	26.1
COc1ccc(CCN2CC(C(=O)NCc3ccon3)CCC2=O)cc1 (stereo not given)	·	-6.9	·	·	-5.4	-10.3
COC(=O)[C@H]1C[C@H](OC(=O)NC2CC2)[C@@]2(O)CN(S(=O)(=O)c3ccc(C)cc3)CC2[C@H]1C(=O)OC (stereo not given in full)	·	0.5	·	·	-2.5	11.1
CCOC(=O)c1ccc(NC(=O)CCS(=O)(=O)Cc2ccccc2)cc1	2.9	-10.9	-2.4	4.6	-26.6	-1.3
COc1cccc(C(O)c2nc(-c3ccccc3)cs2)c1 (stereo not given)	·	·	·	·	-27.3	-4.5
COc1cc(C2CC(c3cccnc3)=NN2c2ccc(F)cc2)cc(OC)c1OC (stereo not given)	50.5	1.4	64.8*	-2.3	-22.4	-14.0
CS(=O)(=O)Nc1cccc(-c2ccc3nncn3c2)c1	·	·	·	·	-25.9	-10.0
O=C(COC(=O)c1ccccc1C(=O)c1ccc(Cl)c([N+](=O)[O-])c1)NC1CC1	28.5	49.7*	?	-4.6	65.3*	95.2*
Cc1snc(S(=O)(=O)/C(C#N)=N\Nc2ccccc2)c1C#N	-14.1	1.2	-7.6	-2.2	-0.7	-0.9
Cc1ccc(C2=NN(C(=O)c3cccs3)C(c3ccccc3O)C2)cc1 (stereo not given)	54.2	-17.1	80.3*	-2.4	-26.4	-17.2
CCC(=O)NNC(=O)CSc1nnc(-c2ccccc2)c(-c2ccccc2)n1	-73.9*	85.1*	-78.5	1.3	10.7	-12.8
Cc1ccc(S(=O)(=O)c2c(N)n(Cc3ccco3)c3nc4ccccc4nc23)cc1C	49.6	-15.0	72.5*	4.6	-1.0	15.6
COc1ccccc1CCC(=O)OCC(=O)Nc1cccc(S(=O)(=O)N2CCCCC2)c1	8.3	-2.4	22.9	·	11.7	3.8
CC(=O)Nc1cncc(-c2cnn(CC(C)C)c2)n1	·	·	·	·	-31.4	-2.6
COc1cc(NC(=O)Cn2nc(C(F)(F)F)c3c2CCCC3)cc(OC)c1OC	8.9	8.5	16.9	-0.5	·	66.0*
O=C(CSc1nc2c(c(=O)[nH]1)CCC2)Nc1ccccc1Cl	10.7	-3.5	26.2	0.7	-25.5	28.0
COc1ccc([C@H]2C[C@H](n3cc(COC(=O)c4ccccc4)nn3)[C@@H](O)CN2Cc2cccs2)cc1	·	9.4	·	·	0.9	5.4
COc1ccc(OC)c(CCNC(=O)CCn2nc(C)c3c(C)n(-c4ccccc4)nc3c2=O)c1	-3.0	54.9*	-4.5	-4.7	-2.8	-16.2
